Test [1] is described as follows: BSK_LPS_PGE2: BioMAP Diversity Plus: LPS Assay for Prostaglandin E2 (PGE2) Biomarker Activity (AID 2283082).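 As to AC50: secreted prostaglandin E2 measured by ELISA in LPS-stimulated co-culture.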 The settings on record: primary human HUVEC with PBMC; actives raise or lower the signal. The method, boiled down:
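Compounds were added to the LPS co-culture of endothelium and PBMC, and PGE2 was measured by ELISA after 24 h. Responses in either direction were fitted with DMSO as baseline.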

Read-out in test [2]: Macrophage colony-stimulating factor (MCSF), CSF1 (gene 1435)
Briefly: BSK_LPS_MCSF: BioMAP Diversity Plus: LPS Assay for Macrophage colony-stimulating factor (MCSF) Biomarker Activity (AID 2283083). The settings on record: primary human HUVEC with PBMC; actives raise or lower the signal. Put shortly:
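Bidirectional fitting against DMSO was applied to M-CSF levels read by ELISA at 24 h post-dose. The system pairs human umbilical vein endothelium with peripheral blood mononuclear cells; parallel SRB staining tracked cytotoxicity.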

Read-out in test [3]: Tissue Factor, F3 (gene 2152)
The test is described as follows: BSK_LPS_TissueFactor: BioMAP Diversity Plus: LPS Assay for Tissue Factor Biomarker Activity (AID 2283084). The settings on record: primary human HUVEC with PBMC; actives raise or lower the signal. The method, boiled down: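 Compound was added to an endothelial cell/PBMC co-culture, and after 24 h tissue factor (CD142) was read by ELISA. Gain or loss of signal was fitted against a DMSO baseline, and parallel SRB staining (560 nm) tracked overt cytotoxicity.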

Read-out in test [4]: Tumor necrosis factor (Homo sapiens) (UniProt P01375)
The test is described as follows: BSK_LPS_TNFa: BioMAP Diversity Plus: LPS Assay for Tumour Necrosis Factor alpha (TNFa) Biomarker Activity (AID 2283085).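 As to AC50: TNFa protein level quantified by ELISA in the co-culture.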 The settings on record: primary human HUVEC with PBMC; actives raise or lower the signal. The method, boiled down: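 Cells (umbilical vein endothelium plus peripheral blood mononuclear cells) were dosed with chemical, incubated 24 h, then TNFa was quantified by ELISA; values derive from bidirectional fitting with DMSO as baseline.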

Read-out in test [5]: Vascular cell adhesion molecule 1 (VCAM1), VCAM1 (gene 7412)
The test is described as follows: BSK_LPS_VCAM1: BioMAP Diversity Plus: LPS Assay for Vascular cell adhesion molecule 1 (VCAM1) Biomarker Activity (AID 2283086). Particulars: primary human HUVEC with PBMC; actives raise or lower the signal. The method, boiled down: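 Cells are dosed in an LPS-stimulated endothelial/mononuclear co-culture and, after 24 h, VCAM-1 is quantified by ELISA. Activity in either direction is fitted relative to the DMSO negative control.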

Read-out in test [6]: CD38, CD38 (gene 952)
The test is described as follows: BSK_SAg_CD38: BioMAP Diversity Plus: SAg Assay for CD38 Biomarker Activity (AID 2283087). The settings on record: primary human HUVEC with PBMC; actives raise or lower the signal. The method, boiled down:
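CD38 quantified by ELISA (fluorescence) in a superantigen-activated endothelial cell–PBMC co-culture at 24 h post-dose. Activity fitted in both directions relative to DMSO; parallel SRB and Alamar Blue cytotoxicity read-outs.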

Read-out in test [7]: CD40, CD40 (gene 958)
The test is described as follows: BSK_SAg_CD40: BioMAP Diversity Plus: SAg Assay for CD40 Biomarker Activity (AID 2283088). Particulars: primary human HUVEC with PBMC; actives raise or lower the signal. The method, boiled down: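 CD40 is measured by fluorescence ELISA in an endothelial/PBMC primary human co-culture at 24 h post-dose. Fitting is bidirectional, DMSO baseline. Parallel SRB staining (560 nm) flags cytotoxicity.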

Read-out in test [8]: CD69, CD69 (gene 969)
Briefly: BSK_SAg_CD69: BioMAP Diversity Plus: SAg Assay for CD69 Biomarker Activity (AID 2283089).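 As to AC50: cell surface CD69 protein quantified by ELISA with fluorescence detection.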 The settings on record: primary human HUVEC with PBMC; actives raise or lower the signal. Put shortly: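 Primary human vascular co-culture (umbilical vein endothelium with peripheral blood mononuclear cells) exposed to test chemical for 24 h. CD69 levels quantified by fluorescence ELISA; DMSO served as negative control for bidirectional fitting.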

Read-out in test [9]: Monocyte Chemoattractant Protein-1 (MCP1), CCL2 (gene 6347)
The test is described as follows: BSK_SAg_MCP1: BioMAP Diversity Plus: SAg Assay for Monocyte Chemoattractant Protein-1 (MCP1) Biomarker Activity (AID 2283090). Particulars: primary human HUVEC with PBMC; actives raise or lower the signal. Put shortly:
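Values derive from bidirectional fitting of ELISA-measured MCP1 against DMSO controls. Readings were taken 24 h after dosing human vascular endothelial cells co-cultured with peripheral blood mononuclear cells under superantigen stimulation.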

Read-out in test [10]: E-selectin (Homo sapiens) (UniProt P16581)
Briefly: BSK_SAg_Eselectin: BioMAP Diversity Plus: SAg Assay for Eselectin Biomarker Activity (AID 2283091). The settings on record: primary human HUVEC with PBMC; actives raise or lower the signal. Put shortly:
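Cell-surface E-selectin is read by ELISA at 24 h in the SAg co-culture of HUVEC and PBMC. Curves are fitted in both directions relative to DMSO. Parallel SRB total-protein staining tracks overt toxicity.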

Read-out in test [11]: Monokine induced gamma interferon (MIG), CXCL9 (gene 4283)
Briefly: BSK_SAg_MIG: BioMAP Diversity Plus: SAg Assay for Monokine induced gamma interferon (MIG) Biomarker Activity (AID 2283092). Particulars: primary human HUVEC with PBMC; actives raise or lower the signal. Put shortly:
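Endothelial cells and PBMC were co-cultured, exposed to test chemicals, and sampled 24 h later. MIG was measured by ELISA, and responses were fitted in both directions relative to DMSO.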

Test [12] is described as follows: BSK_SAg_PBMCCytotoxicity: PBMC Cytotoxicity Assessment in the BioMAP Diversity Plus: SAg Assay (AID 2283093).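 Also: PBMC viability measured as Alamar Blue reduction fluorescence at 546/580 nm; fitted both ways against DMSO so a hit may be loss or gain of signal.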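 As to AC50: PBMC superantigen activated with SEB plus TSST-1 one hour after compound addition.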 The settings on record: primary human HUVEC with PBMC. Put shortly: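 Alamar Blue reduction (6 h, ex/em 546/580 nm) read after 90 h culture of PBMC pre-dosed 1 h then stimulated with SEB plus TSST-1, 20 ng/mL each. Gain or loss of signal fitted relative to DMSO.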

Read-out in test [13]: Interleukin-8 (IL8), CXCL8 (gene 3576)
The test is described as follows: BSK_SAg_IL8: BioMAP Diversity Plus: SAg Assay for Interleukin-8 (IL8) Biomarker Activity (AID 2283094). Particulars: primary human HUVEC with PBMC; actives raise or lower the signal. Put shortly:
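Chemicals were dosed onto a human endothelial–PBMC co-culture, and IL-8 was quantified by ELISA after 24 h. Both increases and decreases were fitted relative to DMSO.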

The nature of test [14]: BSK_SAg_Proliferation: Cell Proliferation Assessment in the BioMAP Diversity Plus: SAg Assay (AID 2283095).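 Also: relative cell number as total protein by SRB absorbance in sub-confluent culture.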 The settings on record: primary human HUVEC with PBMC. The method, boiled down:
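Absorbance of sulforhodamine B at 560 nm reports total protein in a human vascular endothelial/PBMC co-culture after 96 h chemical exposure. Gain or loss of signal is fitted in both directions against DMSO.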

The nature of test [15]: BSK_SAg_SRB: Viability Assessment in the BioMAP Diversity Plus: SAg Assay (AID 2283096).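 Also: cells read one day after compound addition; hits may be either gain or loss of signal compared with DMSO.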 Particulars: primary human HUVEC with PBMC. Put shortly:
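SRB absorbance at 560 nm served as the viability read-out. Cells (HUVEC plus peripheral blood mononuclear cells) were TCA-fixed and stained 24 h post-dosing; activity fitted in both directions against DMSO controls.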

Test [16] has as its target human CYP2A6, CYP2A6 (gene 1548) (UniProt P11509). Briefly: NVS_ADME_hCYP2A6: NovaScreen (NVS) CYP450-related Enzyme Activity (ADME) Assay for human CYP2A6 (AID 2283099; active = hit-call score of the fitted dose curve at least 0.9, where 1 is the maximum). The method, boiled down: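 Compounds screened at 10 uM (duplicate) and, if active, titrated to a 20 uM top concentration against insect-cell-expressed CYP2A6. Loss of fluorescent product signal after 0.5 h, relative to acetonitrile baseline, indicates inhibition.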

The target of test [17] is human CYP1A1, CYP1A1 (gene 1543) (UniProt P04798). The test is described as follows: NVS_ADME_hCYP1A1: NovaScreen (NVS) CYP450-related Enzyme Activity (ADME) Assay for human CYP1A1 (AID 2283100; active = hit-call score of the fitted dose curve at least 0.9, where 1 is the maximum). The method, boiled down: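 Chemicals were first tested in duplicate at 10 uM, and those passing a 30% inhibition threshold were rerun as concentration series topping at 20 uM. Fluorescence read-out of recombinant enzyme turnover after 1 h, relative to acetonitrile.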
Chain of human CYP1A1, CYP1A1 (gene 1543) (P04798 whole entry, looked up): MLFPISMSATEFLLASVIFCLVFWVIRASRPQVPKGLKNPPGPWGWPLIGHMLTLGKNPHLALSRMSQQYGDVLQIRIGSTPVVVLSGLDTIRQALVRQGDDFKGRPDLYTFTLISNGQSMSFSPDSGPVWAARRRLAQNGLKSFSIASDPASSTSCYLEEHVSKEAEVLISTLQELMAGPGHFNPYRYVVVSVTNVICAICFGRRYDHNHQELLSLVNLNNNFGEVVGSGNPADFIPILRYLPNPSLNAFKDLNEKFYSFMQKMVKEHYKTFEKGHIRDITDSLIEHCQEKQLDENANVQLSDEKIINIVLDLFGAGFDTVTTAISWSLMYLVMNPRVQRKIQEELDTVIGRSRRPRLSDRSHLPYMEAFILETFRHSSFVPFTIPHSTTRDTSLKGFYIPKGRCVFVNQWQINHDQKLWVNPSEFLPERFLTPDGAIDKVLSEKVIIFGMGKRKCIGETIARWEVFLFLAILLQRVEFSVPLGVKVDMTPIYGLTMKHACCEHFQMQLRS

For test [18], the target named is human CYP2B6, CYP2B6 (gene 1555) (UniProt P20813). Briefly: NVS_ADME_hCYP2B6: NovaScreen (NVS) CYP450-related Enzyme Activity (ADME) Assay for human CYP2B6 (AID 2283101; active = hit-call score of the fitted dose curve at least 0.9, where 1 is the maximum). The method, boiled down:
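Cell-free recombinant enzyme assay with a fluorogenic substrate; fluorescence intensity read 1 hour after dosing. Loss of signal relative to acetonitrile negative control indicates inhibition. Primary screen run in duplicate at 10 uM, actives then tested in concentration series.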

In test [19] the target is human CYP1A2, CYP1A2 (gene 1544) (UniProt P05177). The test is described as follows: NVS_ADME_hCYP1A2: NovaScreen (NVS) CYP450-related Enzyme Activity (ADME) Assay for human CYP1A2 (AID 2283102; active = hit-call score of the fitted dose curve at least 0.9, where 1 is the maximum;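 also: fluorescence from turnover of a fluorogenic substrate by recombinant insect-cell CYP1A2; potency for inhibition since loss of fluorescence marks reduced CYP1A2 activity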). Put shortly:
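Enzyme activity of insect-cell-expressed human CYP1A2 measured by fluorescence 0.5 h after compound addition, relative to acetonitrile. Compounds first tested in duplicate at 10 uM, actives followed up in concentration series.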

The target of test [20] is human CYP19A1, CYP19A1 (gene 1588) (UniProt P11511). Briefly: NVS_ADME_hCYP19A1: NovaScreen (NVS) CYP450-related Enzyme Activity (ADME) Assay for human CYP19A1 (AID 2283098; active = hit-call score of the fitted dose curve at least 0.9, where 1 is the maximum). The method, boiled down:
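Primary testing was in duplicate at a single 10 uM concentration, with actives followed up in concentration-response series. Fluorescence read-out of recombinant enzyme activity at 0.5 h, cell-free. Acetonitrile was the negative-control baseline.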

Records with an inconclusive call do not appear. Activity calls are given as the source filed them. The calls were made as follows, unless noted: active = hit-call score of the fitted dose curve at least 0.9, where 1 is the maximum; inactive = score below 0.9.

Chain of E-selectin (Homo sapiens) (P16581 whole entry, looked up): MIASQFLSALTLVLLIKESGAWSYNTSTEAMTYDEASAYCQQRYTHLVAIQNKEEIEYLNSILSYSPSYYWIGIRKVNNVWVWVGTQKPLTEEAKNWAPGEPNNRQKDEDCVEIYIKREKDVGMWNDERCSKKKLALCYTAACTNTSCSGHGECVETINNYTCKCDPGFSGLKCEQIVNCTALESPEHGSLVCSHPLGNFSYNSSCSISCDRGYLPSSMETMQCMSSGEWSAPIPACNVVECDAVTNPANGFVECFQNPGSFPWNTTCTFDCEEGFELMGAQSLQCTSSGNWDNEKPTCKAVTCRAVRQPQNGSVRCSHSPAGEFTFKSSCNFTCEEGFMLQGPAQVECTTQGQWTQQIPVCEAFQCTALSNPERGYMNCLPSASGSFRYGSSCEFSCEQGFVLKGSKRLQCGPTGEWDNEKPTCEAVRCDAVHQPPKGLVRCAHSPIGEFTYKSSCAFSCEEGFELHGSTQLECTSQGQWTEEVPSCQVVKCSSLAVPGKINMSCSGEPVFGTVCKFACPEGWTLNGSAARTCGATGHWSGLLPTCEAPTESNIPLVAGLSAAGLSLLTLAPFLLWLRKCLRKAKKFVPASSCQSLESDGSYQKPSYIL
Chain of human CYP2B6, CYP2B6 (gene 1555) (P20813 whole entry, looked up): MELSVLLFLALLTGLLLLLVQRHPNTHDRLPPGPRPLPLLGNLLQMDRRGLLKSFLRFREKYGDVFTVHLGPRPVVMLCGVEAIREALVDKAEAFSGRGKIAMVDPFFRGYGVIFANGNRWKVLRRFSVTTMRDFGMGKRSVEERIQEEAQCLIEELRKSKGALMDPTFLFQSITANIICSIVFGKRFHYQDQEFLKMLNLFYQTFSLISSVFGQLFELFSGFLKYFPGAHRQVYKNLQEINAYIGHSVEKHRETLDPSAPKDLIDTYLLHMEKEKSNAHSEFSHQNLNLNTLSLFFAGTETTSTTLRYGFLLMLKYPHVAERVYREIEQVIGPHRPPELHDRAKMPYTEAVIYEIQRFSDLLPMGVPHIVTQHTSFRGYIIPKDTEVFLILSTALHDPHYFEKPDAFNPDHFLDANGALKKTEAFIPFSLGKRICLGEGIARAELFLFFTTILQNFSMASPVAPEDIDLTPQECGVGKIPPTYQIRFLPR
Chain of Tumor necrosis factor (Homo sapiens) (P01375 whole entry, looked up): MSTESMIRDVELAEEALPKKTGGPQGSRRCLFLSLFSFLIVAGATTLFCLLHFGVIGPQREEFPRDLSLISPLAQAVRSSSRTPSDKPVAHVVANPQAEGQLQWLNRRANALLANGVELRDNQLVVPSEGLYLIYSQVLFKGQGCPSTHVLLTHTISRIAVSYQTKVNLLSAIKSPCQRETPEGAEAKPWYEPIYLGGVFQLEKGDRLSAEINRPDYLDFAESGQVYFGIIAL
Chain of human CYP1A2, CYP1A2 (gene 1544) (P05177 whole entry, looked up): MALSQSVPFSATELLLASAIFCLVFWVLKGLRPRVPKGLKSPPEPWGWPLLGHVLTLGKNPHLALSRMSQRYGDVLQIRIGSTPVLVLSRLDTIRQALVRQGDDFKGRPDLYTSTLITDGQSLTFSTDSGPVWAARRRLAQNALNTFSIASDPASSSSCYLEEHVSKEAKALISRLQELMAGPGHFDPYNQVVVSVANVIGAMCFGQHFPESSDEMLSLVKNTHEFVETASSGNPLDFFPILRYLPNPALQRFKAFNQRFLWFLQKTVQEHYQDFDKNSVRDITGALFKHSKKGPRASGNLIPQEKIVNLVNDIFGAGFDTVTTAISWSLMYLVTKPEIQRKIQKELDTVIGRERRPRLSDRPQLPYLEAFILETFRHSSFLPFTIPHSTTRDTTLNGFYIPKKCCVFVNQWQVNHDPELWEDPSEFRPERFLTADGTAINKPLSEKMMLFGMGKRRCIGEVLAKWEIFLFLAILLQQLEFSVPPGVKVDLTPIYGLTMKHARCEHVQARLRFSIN
Chain of human CYP2A6, CYP2A6 (gene 1548) (P11509 whole entry, looked up): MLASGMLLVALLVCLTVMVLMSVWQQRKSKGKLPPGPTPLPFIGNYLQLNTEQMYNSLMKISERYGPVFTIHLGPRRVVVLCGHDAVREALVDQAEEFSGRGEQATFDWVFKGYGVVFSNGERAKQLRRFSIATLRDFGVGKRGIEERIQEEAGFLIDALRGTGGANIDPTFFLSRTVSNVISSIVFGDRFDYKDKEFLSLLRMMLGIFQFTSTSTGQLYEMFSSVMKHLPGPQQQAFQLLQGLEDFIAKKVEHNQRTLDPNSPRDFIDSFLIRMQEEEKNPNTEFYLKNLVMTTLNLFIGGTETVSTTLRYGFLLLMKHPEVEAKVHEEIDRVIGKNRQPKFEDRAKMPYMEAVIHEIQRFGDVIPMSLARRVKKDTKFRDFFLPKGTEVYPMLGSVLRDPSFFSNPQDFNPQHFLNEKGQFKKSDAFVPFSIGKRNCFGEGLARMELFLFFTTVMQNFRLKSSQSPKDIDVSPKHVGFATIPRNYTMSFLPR
Chain of human CYP19A1, CYP19A1 (gene 1588) (P11511 whole entry, looked up): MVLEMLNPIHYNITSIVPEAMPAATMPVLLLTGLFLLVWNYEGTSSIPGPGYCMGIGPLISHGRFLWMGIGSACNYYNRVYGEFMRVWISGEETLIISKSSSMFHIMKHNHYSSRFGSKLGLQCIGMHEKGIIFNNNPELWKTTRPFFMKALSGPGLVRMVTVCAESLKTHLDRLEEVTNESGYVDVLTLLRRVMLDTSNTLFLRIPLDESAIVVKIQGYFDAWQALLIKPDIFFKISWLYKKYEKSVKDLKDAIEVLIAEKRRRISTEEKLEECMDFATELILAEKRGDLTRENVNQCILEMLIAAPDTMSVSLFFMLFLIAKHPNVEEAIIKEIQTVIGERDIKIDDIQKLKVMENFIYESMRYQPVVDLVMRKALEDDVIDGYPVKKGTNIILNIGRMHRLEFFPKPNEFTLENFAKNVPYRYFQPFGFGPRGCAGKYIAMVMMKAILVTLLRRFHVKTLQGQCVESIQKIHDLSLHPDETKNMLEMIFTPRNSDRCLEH

In the case of `CCOC(=O)[C@]1(c2ccccc2)Oc2ccccc2[C@@H]1N`, the outcome in test [1], in [2], in test [3], in test [4], in test [5] and in test [7] was inactive. Further, the result in test [8], in test [10], in [11], in [13], in test [15] and in test [16] was inactive. Further, the result in [17] was inactive. Also, the AC50 is 36.2 µM (active) in test [6]; 30.1 µM (active) in test [9]; 24.3 µM (active) in test [12]; 31.3 µM (active) in test [14]; 0.269 µM (active) in test [18]; 5.07 µM (active) in test [19].
`Clc1ccccc1Cl`: the outcome in test [1], in test [2], in test [3], in test [4], in test [5] and in test [6] was inactive. The outcome in test [7], in test [8], in test [9], in test [10], in test [11] and in test [12] was inactive. The outcome in test [13], in [14], in test [15], in [20] and in test [16] was inactive.
For `COP(=S)(OC)SCN1C(=O)c2ccccc2C1=O`, the result in test [1], in test [2], in [3], in test [4], in test [5] and in test [6] was inactive. Also, the result in test [7], in test [8], in test [9], in [10], in test [11] and in [12] was inactive. Further, the outcome in [13], in test [14] and in test [15] was inactive. Moreover, the results for the AC50 in test [17], in test [18] and in test [19] were 3.41 µM (active), 0.766 µM (active) and 3.71 µM (active), respectively.
As for `Nc1ccc(Cc2ccc(N)cc2)cc1`, the half-maximal activity concentration (AC50) in test [1] is 8.34 µM (active); in [10], 13.6 µM (active); in test [18] it was 0.719 µM (active). Further, the result in [2], in test [3], in test [4], in test [5], in [6] and in [7] was inactive. For the same molecule, the result in test [8], in test [9], in test [11], in test [12], in test [13] and in [14] was inactive. Further, the result in [15] and in [17] was inactive.
For `Oc1ccc2ccc3cccc4ccc1c2c34`, the AC50 in test [1] is 4.03 µM (active); in test [2] it was 30.4 µM (active); in test [3], 34.4 µM (active); in test [4] it was 33 µM (active); in test [5] it was 35.3 µM (active); in test [6], 16.5 µM (active). Moreover, the AC50 is 23.3 µM (active) in [7]; 31.9 µM (active) in test [8]; 29.5 µM (active) in [9]; 30.7 µM (active) in [10]; 36.7 µM (active) in [11]; 8.38 µM (active) in test [12]. The half-maximal activity concentration (AC50) in test [13] was 36.1 µM (active); in test [14] it was 6.09 µM (active); in test [15], 30.4 µM (active); in [17] it was 2.84 µM (active); in [19], 0.275 µM (active).

The values above are taken from PubChem BioAssay (EPA / NIEHS).
